One may read the inhibition as the relative decrease from the control value, in per cent.

The text below walks through data of PubChem BioAssay.

Assay [1] is described as follows: growth inhibition, single agents and combos, HTB85, cell-based, BGB or cisplatin IC20 combos, synergistic combos for chromothripsis tumors (AID 1671453).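 Further: cells exposed for 96 hours before readout; 0% = vehicle DMSO and 100% = high DMSO killing control.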 Conditions: HTB85 osteosarcoma cells, drug combinations, stronger effect = higher value.
Assay [2] in a line: growth inhibition, MDA-MB-436, cell-based, BGB or cisplatin combos, synergistic combos for chromothripsis tumors (AID 1671458).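 Further: cells exposed for 96 hours; 0% = vehicle DMSO and 100% = killing by high DMSO.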 Conditions: MDA-MB-436 breast carcinoma growth inhibition, drug combinations, stronger effect = higher value.
Assay [3] in a line: BT084 cell growth, single and combined drugs, ICGC_MB145, cisplatin and BGB IC40 combos (AID 1671461; in the data active means inhibition above about 80%;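 further: cells exposed to drugs for 96 hours; 0% = vehicle DMSO and 100% = high DMSO full killing control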). Conditions: BT084 medulloblastoma cells, drug combinations, stronger effect = higher value.
Assay [4] can be described thus: RCMB18 cell growth, single agent and combined, cisplatin and BGB IC40 combos (AID 1671462; in the data active means inhibition above about 80%;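 further: cells exposed to compound for four days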). Conditions: RCMB18 medulloblastoma cells, stronger effect = higher value.
Assay [5] in a line: CRL1545 cell growth, single agent and combined, cisplatin and BGB IC20 combos (AID 1671464; in the data active means inhibition above about 80%;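 further: cells exposed to compound for 96 hours before readout; 0% = vehicle DMSO and 100% = high DMSO killing control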). Conditions: CRL1545 osteosarcoma cells, stronger effect = higher value.
The nature of assay [6]: GFP-Q80 aggregate reduction, neuronal-like cells, cell-based, NGF-treated PC12, GFPQ80 (AID 1614).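 Further: lower means fewer inclusions and 0 means no inclusions at all.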 Conditions: PC12 NGF-treated GFP-polyQ80 inclusion reduction.
Assay [7] can be described thus: compounds altering circadian rhythm period length – cell-based, LOPAC library, luminescence reporter (AID 2774).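 Further: values are relative to mean of DMSO wells on each plate.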 Conditions: circadian reporter cells, at 7 µM, actives lie on both sides.
For assay [8], the system named is Hepatitis C virus NS3 helicase. The assay can be described thus: blockers of NS3h binding to ssDNA – biochemical, fluorescence polarization, LOPAC1280 library, primary screen (AID 687035; in the data active means inhibition above about 37%). Conditions: Purified HCV NS3 helicase, Cy5-dT15 ssDNA binding fluorescence polarization; stronger effect = higher value; concentration not given here. In general terms: In fluorescence polarisation assays a small probe gives low polarisation when free and higher when bound to something large.

Assay [9] is described as follows: compounds altering Cy5-DNA-NS3h complex signal – biochemical, LOPAC1280, artefact control for HCV NS3 helicase inhibitor project (AID 687037). Conditions: Cy5-DNA-NS3h complex fluorescence interference counterscreen.
Assay [10] in a line: blockers of cellular phospholipid synthesis – cell-based, LOPAC library, screen 4, primary screen (AID 1347384). Conditions: animal cells, phospholipid biosynthesis inhibition screen; at 10 µM.
The nature of assay [11]: viability loss in pontine glioma line – cell-based, SU-DIPG-XVII, MIPE5.0, CellTiter-Glo, qHTS, dose response (AID 1347060; cut-off not given, nearly all actives have AC50 up to about 26 µM). Conditions: CellTiter-Glo ATP luminescence. A general note: In ATP-based viability assays light output follows the ATP content of the culture.
A short description of assay [12]: viability loss in pontine glioma line – cell-based, SU-DIPG-XIII, MIPE4.0, CellTiter-Glo, qHTS, dose response (AID 1347061; cut-off not given, nearly all actives have AC50 up to about 37 µM;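 further: cells exposed to compound for 48 hours before readout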). Conditions: CellTiter-Glo ATP luminescence.
A short description of assay [13]: viability loss in pontine glioma line – cell-based, JHH-DIPG-1, MIPE4.0, CellTiter-Glo, qHTS, dose response (AID 1347062; cut-off not given, nearly all actives have AC50 up to about 27 µM). Conditions: JHH-DIPG-1 viability, CellTiter-Glo ATP luminescence.
A short description of assay [14]: viability loss in pontine glioma line – cell-based, SU-DIPG-XXV, MIPE5.0, CellTiter-Glo, qHTS, dose response (AID 1347065; cut-off not given, nearly all actives have AC50 up to about 26 µM;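 further: cells exposed to compound for 48 hours before ATP readout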). Conditions: CellTiter-Glo ATP luminescence.
Assay [15] in a line: growth inhibition of DIPG cells – cell-based, MIPE4.0 library, CellTiter-Glo luminescence, qHTS (AID 1347066; cut-off not given, nearly all actives have AC50 up to about 30 µM;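 further: cells exposed to compound for 48 hours before readout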). Conditions: SU-DIPG-VI viability, CellTiter-Glo ATP luminescence.
A short description of assay [16]: JHH-DIPG-1 glioma cell viability, MIPE5.0 library, CellTiter-Glo luminescence, qHTS (AID 1347067; cut-off not given, nearly all actives have AC50 up to about 26 µM;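 further: cells exposed to compound for 48 hours before readout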). Conditions: JHH-DIPG-1 glioma viability, CellTiter-Glo ATP luminescence.
A short description of assay [17]: growth inhibition of DIPG cells – cell-based, MIPE5.0 library, qHTS (AID 1347068; cut-off not given, nearly all actives have IC50 up to about 30 µM). Conditions: SU-DIPG-XXV viability.

Where “and” joins values, the source holds several entries; their conditions need not be identical. Equal values may be shown once. Records with an inconclusive call do not appear. Calls of active or inactive are those of the source. Unless noted, how the calls were made is not given here.

With `CC1COc2c(N3CCN(C)CC3)c(F)cc3c(=O)c(C(=O)O)cn1c23` (configuration not stated), the inhibition in assay [1] (measured here: with BGB IC20, at 5 µM) was -49.9% and 8% and -6.03%; in assay [1] (measured here: with cisplatin IC20, at 0.5 µM), -39.2% and 5.61% and -11.8%; in assay [1] (measured here: with cisplatin IC20, at 5 µM), -30.4% and 7.76% and -5.54%; in [1] (single agent, at 5 µM) it was -34.4% and -4.7% and 18.3%; in [2] (at 0.5 µM), -34.5% (inactive) and -6.74% (inactive) and -3.04% (inactive); in assay [2] (measured here: BGB combination, at 0.5 µM) it was -25.6% and -3.95% and -7.27%. Further, the inhibition in [2] (measured here: BGB combination, at 5 µM) was -17.4% and 1.21% and -4.78%; in assay [2] (measured here: cisplatin combination, at 0.5 µM), -57.3% and -9.51% and 4.2%; in [2] (measured here: cisplatin combination, at 5 µM) it was -35.2% and 8.53% and -3.87%; in [3] (at 0.5 µM), -33.3% (inactive) and -1.31% (inactive) and 2.04% (inactive); in assay [3] (cisplatin combination, at 0.5 µM) it was -31.2% and 8.69% and -10.9%; in assay [3] (cisplatin combination, at 5 µM), -9.85% and -7.87% and -3.96%. The inhibition in assay [3] (measured here: BGB IC40 combination 0.05 uM, at 0.05 µM) is -9.27% and 10.9% and 19.9%; in assay [3] (single agent, at 5 µM) it was -20.1% and 7.2% and -8.12%; in [4] (at 0.5 µM), -28.4% (inactive) and -8.12% (inactive) and -0.02% (inactive); in [4] (cisplatin combo, at 5 µM), -38.4% and 21.2% and 9.23%; in assay [4] (measured here: BGB IC40 combination, at 0.05 µM), -5.79% and 25.7% and 5.62%; in assay [4] (measured here: combination with cisplatin, at 0.5 µM), -28.1% and -3.73% and 27.4%. Also, the inhibition in assay [4] (single agent, at 5 µM) is -31.9% and -5.49% and -32%; in assay [5] (at 0.5 µM) it was -60% (inactive) and 4.59% (inactive) and -24.8% (inactive); in assay [5] (measured here: with BGB IC20 combination, at 0.5 µM) it was -68.3% and -3.25% and -47.6%; in assay [5] (measured here: with cisplatin IC20 combination, at 0.5 µM), -59.4% and 8.51% and -13.4%; in [5] (single agent, at 0.05 µM), -65.5% and -29.1% and 12%; in assay [5] (single agent, at 5 µM) it was -39.6% and 8.31% and 10.5%.

In [6], `CN=C(NC#N)NCCSCc1nc[nH]c1C` gave an inclusion score of 2. For the same compound, in assay [7], the period change was 0.115 h (inactive). Further, in assay [8], the inhibition is 0% (inactive). For the same compound, in assay [9], the fluorescence ratio (interference) was 1 (inactive). In [10], the compound was classed as inactive.

As for `CCCc1nc2c(C)cc(-c3nc4ccccc4n3C)cc2n1Cc1ccc(-c2ccccc2C(=O)O)cc1`, the call in [11], in assay [12], in assay [13], in assay [14], in assay [15] and in assay [16] was inactive. The compound was called inactive in assay [17].

Take `O=C(O)c1cc(=O)c2c(OCC(O)COc3cccc4oc(C(=O)O)cc(=O)c34)cccc2o1`: the inclusion score in assay [6] was determined as 1. The call in assay [11], in assay [12], in assay [13], in [15], in assay [16] and in [17] was inactive.

In [6], `CC(=O)CC(c1ccccc1)c1c(O)c2ccccc2oc1=O` (configuration not stated) came in with an inclusion score of 2. The outcome in assay [11], in assay [12], in assay [14], in assay [15], in [16] and in assay [17] was inactive.

In turn, `CC(C)NCC(O)c1cc(O)cc(O)c1` (configuration not stated) yielded an inclusion score in assay [6] of 2. The period change in [7] was -0.17 h (inactive). The inhibition in assay [8] was -4% (inactive). Moreover, the fluorescence ratio (interference) in assay [9] was 0.9 (inactive). In assay [10], the compound was called inactive.

With `CN(C)CCCN1c2ccccc2Sc2ccc(Cl)cc21`, in [7], the period change was -0.035 h (inactive). For the same compound, in assay [8], the inhibition was -2% (inactive). Further, the fluorescence ratio (interference) in assay [9] is 1 (inactive). In addition, in assay [10], the call was inactive.

`CC(=O)Nc1nnc(S(N)(=O)=O)s1` displayed an inclusion score in assay [6] of 2. Besides, in assay [7], the period change is 0.15 h (inactive). For the same compound, the inhibition in assay [8] is -1% (inactive). Besides, the fluorescence ratio (interference) in assay [9] was 1 (inactive). In addition, the outcome in [10] was inactive.

Turning to `CCCNC(C)C(=O)Nc1ccccc1C` (configuration not stated), the inclusion score in assay [6] was 2. Further, the period change in assay [7] is -0.13 h (inactive). For the same compound, the inhibition in assay [8] is -1% (inactive). Moreover, in assay [9], the fluorescence ratio (interference) was 1 (inactive). In assay [10], the outcome was inactive.

Take `OCCN1CCN(CCCN2c3ccccc3Sc3ccc(Cl)cc32)CC1`: the period change in assay [7] is -0.035 h (inactive). Also, the inhibition in [8] was -1% (inactive). The fluorescence ratio (interference) in [9] is 1 (inactive). Moreover, the compound was called inactive in [10].

`CC(CN1c2ccccc2Sc2ccccc21)N(C)C` (configuration not stated): the period change in assay [7] was 0.14 h (inactive). Moreover, the inhibition in assay [8] is -2% (inactive). The fluorescence ratio (interference) in [9] is 1 (inactive). Also, in [10], the compound was classed as inactive.
